Bioassay records (PubChem BioAssay)
In the library only some 5.9% were active in any assay of this set; here they are far more common.
ABHD5-PLIN5 inh: blocks binding of human ABHD5 to perilipin-5; Q00G26+Q8WTS1; Split G. princeps luciferase complementation, luminescence, 4 h; inhibition, % at 4 µM; actives 0.78% (n = 360,000);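 active = inhibition above the mean inhibition across every tested compound plus 3 SD, cut at about 22% in these data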;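 also: 0% = DMSO only wells and the 100% control is not disclosed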
ALR H2O2 inh: blocks human ALR sulfhydryl oxidase activity | P55789 | purified ALR, DTT oxidation, H2O2 HRP-luminol luminescence | inhibition, % (concentration not given with the values) | actives 3.8% (n = 290,000) | AID 485317;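 active = mean replicate inhibition above about 79%, with every replicate also reaching it, limit read from the data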
LANA-H2B inh: blocks KSHV LANA binding to histone H2A/H2B. Q9QR71. cell-free LANA-H2A/H2B peptide, fluorescence polarization. inhibition, % (test concentration not listed). actives 0.6% (n = 320,000); in the data active = inhibition mostly above about 10%, no sharp cut-off; inactive = mostly below about 6.7%
PRMT1 FP inh: inhibitors of human PRMT1. AID 652257. actives 1.3% (n = 370,000). recombinant PRMT1, activity-based probe fluorescence polarization. inhibition, % at 2.79 µM;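 active = inhibition above about 21% made by adding two undisclosed values, limit read from the data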
Target sequence (Q99873 whole entry, looked up): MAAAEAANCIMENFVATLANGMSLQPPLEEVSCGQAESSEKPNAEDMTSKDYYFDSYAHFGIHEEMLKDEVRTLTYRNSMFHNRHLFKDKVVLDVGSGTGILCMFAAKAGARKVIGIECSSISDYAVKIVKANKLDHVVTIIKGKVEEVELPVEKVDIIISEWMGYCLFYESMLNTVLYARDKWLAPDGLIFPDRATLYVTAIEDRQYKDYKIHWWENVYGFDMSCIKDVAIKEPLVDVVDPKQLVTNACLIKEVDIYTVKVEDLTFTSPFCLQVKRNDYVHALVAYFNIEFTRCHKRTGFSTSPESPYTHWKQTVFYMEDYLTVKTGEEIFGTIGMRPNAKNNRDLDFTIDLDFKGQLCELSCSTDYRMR
rCAG RNA binder: r(CAG) repeat RNA binding; TO-PRO-1 dye displacement fluorescence; inhibition, % at 3 µM; actives 1.3% (n = 370,000); AID 651821;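 active = inhibition above the plate cutoff, the mean of all test compounds on that plate plus 3 SD, cut at about 35% in these data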;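 also: 0% = DMSO alone and 100% = 100 µM mitoxantrone as full dye displacement; higher means more dye released from RNA so lower well fluorescence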
Rtt109 HAT inh: blocks Candida albicans Rtt109/Vps75 acetyltransferase activity. Q5AAJ8. inhibition, % at 34.9 µM. purified Rtt109/Vps75, ThioGlo CoA-SH fluorescence, 4 h. actives 0.16% (n = 330,000);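 active = inhibition of at least 50% in every replicate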
An asterisk follows results filed as active.

`CCc1c(C)[nH]n(-c2nc(-c3ccccc3)cs2)c1=O` gave ABHD5-PLIN5 inh -10.3, ALR H2O2 inh 97.3*, LANA-H2B inh 2.6, PRMT1 FP inh 4.8, rCAG RNA binder 10.1 and Rtt109 HAT inh -0.5.
Screening COc1ccc(S(=O)(=O)N2CCC[C@@H]2C(=O)N2CCC[C@H]2C(=O)NCc2ccncc2)cc1C returned ABHD5-PLIN5 inh 3.9, PRMT1 FP inh 5.0 and rCAG RNA binder -1.1.
For Cc1c(NC(=S)N/N=C/c2ccc(O)cc2)c(=O)n(-c2ccccc2)n1C the results were ABHD5-PLIN5 inh -2.5, ALR H2O2 inh 99.2*, LANA-H2B inh -0.7, PRMT1 FP inh 0.9 and rCAG RNA binder -0.2.
`N#Cc1[nH]nc2nc[nH]c(=O)c12` gave PRMT1 FP inh -1.9 and rCAG RNA binder 1.5.
C=CCC(CC(O)COCCC)C(=O)NNC(=S)Nc1ccccc1 (stereo not given) was read as ABHD5-PLIN5 inh -5.6, ALR H2O2 inh 98.3*, LANA-H2B inh -2.2, PRMT1 FP inh -1.2, rCAG RNA binder -3.4 and Rtt109 HAT inh -3.0.
`COc1cc(C=O)ccc1OCCCCOc1ccccc1[N+](=O)[O-]` gave ABHD5-PLIN5 inh -5.3, ALR H2O2 inh 96.4*, LANA-H2B inh -1.8, PRMT1 FP inh -1.4, rCAG RNA binder -1.7 and Rtt109 HAT inh 5.6.
Cc1ccc(NC(=O)CSc2nc(C)cc(=O)[nH]2)c(C)c1 was read as PRMT1 FP inh -0.9 and rCAG RNA binder 0.8.
`O=C(CCCN1C(=O)/C(=C\c2cccs2)SC1=S)Nc1ccc(O)cc1` gave ABHD5-PLIN5 inh -7.7, ALR H2O2 inh 1.9, LANA-H2B inh 3.5, PRMT1 FP inh -0.2, rCAG RNA binder 9.0 and Rtt109 HAT inh 1.7.
CCCCC(CC)COC(=O)C(C#N)=C(c1ccccc1)c1ccccc1 (stereo not given) was read as ABHD5-PLIN5 inh -4.6, ALR H2O2 inh -16.1, LANA-H2B inh 14.9*, PRMT1 FP inh 0.1, rCAG RNA binder 3.2 and Rtt109 HAT inh -3.2.
C/C(=N\Nc1ccc(Cl)cc1)c1ccncc1 was read as ABHD5-PLIN5 inh 2.8, ALR H2O2 inh 99.2*, LANA-H2B inh -1.6, PRMT1 FP inh 0.1, rCAG RNA binder 6.7 and Rtt109 HAT inh 5.0.
Screening COC(=O)CSc1ccccc1C(=O)OC returned ABHD5-PLIN5 inh 2.7, ALR H2O2 inh -4.4, LANA-H2B inh 0.1, PRMT1 FP inh -2.5, rCAG RNA binder -2.1 and Rtt109 HAT inh 13.8.
`CN1CCCNc2nc3ccccc3nc21` gave ABHD5-PLIN5 inh 0.6, ALR H2O2 inh 80.0*, LANA-H2B inh -3.2, PRMT1 FP inh -0.4, rCAG RNA binder 0.2 and Rtt109 HAT inh -44.2.
For Cc1ccccc1NC(=O)C1C(=O)Nc2ccccc2C(=O)N1Cc1ccccc1 (stereo not given) the results were ABHD5-PLIN5 inh -8.6, PRMT1 FP inh -4.3 and rCAG RNA binder 5.3.
For CC(=O)c1cccc(NC(=O)CSc2ncc(C(=O)Nc3ccccc3)c(=O)n2C)c1 the results were ABHD5-PLIN5 inh -3.6, ALR H2O2 inh 98.6*, LANA-H2B inh -3.2, PRMT1 FP inh 6.8, rCAG RNA binder 2.8 and Rtt109 HAT inh 13.9.
`CS(=O)(=O)c1ccc(C(=O)NNC(=O)c2cc(-c3ccccc3)n[nH]2)cc1` gave ABHD5-PLIN5 inh -9.2, LANA-H2B inh 0.1, PRMT1 FP inh 23.9*, rCAG RNA binder 1.9 and Rtt109 HAT inh -3.6.
Screening O=C(NCCN1CCOCC1)c1ccc2c(c1)N(Cc1ccc(F)cc1)C(=O)CS2 returned ABHD5-PLIN5 inh -3.0, ALR H2O2 inh -13.6, LANA-H2B inh 1.5, PRMT1 FP inh -0.4, rCAG RNA binder 2.5 and Rtt109 HAT inh -0.4.
`Cc1ccc(-c2nc(CS(=O)CC(=O)NC3CCCC(C)C3C)c(C)o2)cc1` (stereo not given) gave ABHD5-PLIN5 inh 3.5, ALR H2O2 inh 99.1*, LANA-H2B inh -4.9, PRMT1 FP inh 0.0, rCAG RNA binder -8.8 and Rtt109 HAT inh 0.4.
`O=C(Nc1cccc2c1CCCC2)c1cc(C2CCCCN2S(=O)(=O)c2cccs2)on1` (stereo not given) gave ABHD5-PLIN5 inh -7.6, PRMT1 FP inh 1.9 and rCAG RNA binder 8.5.
